High-throughput results: PubChem, National Center for Advancing Translational Sciences (NCATS)
nsP2pro inh = Primary qHTS for inhibitors of NSP2Pro chikungunya virus (CHIKV); FRET peptide cleavage, nsP2pro, fluorescence 1 h; Potency, µM (titrated, usually from 24.9 µM), hits mostly inhibitors; hit rate 1.1% among 31,000; AID 1964107, 2024; also: nearly all actives have a fitted effect of over 60% in size
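Enzyme 150 nM, substrate 2.5 uM (both final); Tris-HCl 10 mM pH 8.0 + 0.01% Tween 20; cpd up to 25 uM, 7 pts; 15 min preinc., 1 h RT; fluorescence ex 525/em 598.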
nsP2 cell sec = Secondary cell base assay for inhibitors of NSP2Pro Chikungunya virus (CHIKV); shares compounds with nsP2pro inh; cell-based CHIKV nsP2 protease reporter assay; Potency, µM (highest dose often 51.1 µM), usual class: inhibitors; hit rate 10% among 450; AID 1964100, 2024; also: nearly all actives have a fitted effect of over 70% in size
CHIKV NSP2 FL = Selectivity profile for inhibitors of NSP2Pro chikungunya virus (CHIKV): Full length NSP2 enzyme counterscreen (CHIKV-NSP2); Potency, µM (highest dose often 50.7 µM), usual class: inhibitors; Full-length CHIKV NSP2 protease enzymatic counterscreen; hit rate 39% among 410; shares compounds with nsP2pro inh; also: nearly all actives have a fitted effect of over 65% in size
Furin counterscr = Selectivity profile for inhibitors of NSP2Pro chikungunya virus (CHIKV): Human furin counterscreen. shares compounds with nsP2pro inh. Recombinant human furin enzymatic counterscreen, fluorogenic substrate. Potency, µM (series often up to 50.6 µM), hits mostly inhibitors. hit rate 6% among 410. AID 1964102, 2024
Target sequence (P09958 whole entry, looked up): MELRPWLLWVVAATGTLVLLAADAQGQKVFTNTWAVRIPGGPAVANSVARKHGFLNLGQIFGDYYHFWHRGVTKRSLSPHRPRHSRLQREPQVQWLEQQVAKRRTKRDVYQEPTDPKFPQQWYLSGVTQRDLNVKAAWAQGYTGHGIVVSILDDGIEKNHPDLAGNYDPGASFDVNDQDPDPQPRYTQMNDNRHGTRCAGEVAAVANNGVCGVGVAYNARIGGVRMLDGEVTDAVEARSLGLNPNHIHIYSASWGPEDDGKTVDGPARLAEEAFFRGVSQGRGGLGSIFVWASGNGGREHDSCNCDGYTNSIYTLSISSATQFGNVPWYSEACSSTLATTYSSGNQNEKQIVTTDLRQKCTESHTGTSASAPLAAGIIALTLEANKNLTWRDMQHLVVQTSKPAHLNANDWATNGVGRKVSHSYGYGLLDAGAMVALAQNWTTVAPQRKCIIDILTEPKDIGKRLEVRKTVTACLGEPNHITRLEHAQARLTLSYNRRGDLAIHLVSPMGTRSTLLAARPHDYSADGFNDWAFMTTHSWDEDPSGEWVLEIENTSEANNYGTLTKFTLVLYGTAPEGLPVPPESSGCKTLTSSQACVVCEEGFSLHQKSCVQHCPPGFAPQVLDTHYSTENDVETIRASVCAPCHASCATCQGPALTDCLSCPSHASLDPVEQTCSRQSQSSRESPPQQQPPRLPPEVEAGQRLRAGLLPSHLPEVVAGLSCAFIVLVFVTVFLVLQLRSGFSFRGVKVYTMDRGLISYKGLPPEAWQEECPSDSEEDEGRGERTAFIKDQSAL
NS23 peptide cs = Selectivity profile for inhibitors of NSP2Pro chikungunya virus (CHIKV): Endogenous NS2/3 peptide Counterscreen; AID 1964103, 2024; shares compounds with nsP2pro inh; Potency, µM (top dose mostly 51 µM), most hits filed as inhibitors; Purified CHIKV nsP2 protease, endogenous NS2/3 peptide cleavage; hit rate 34% among 410; also: nearly all actives have a fitted effect of over 55% in size
Papain cs = Selectivity profile for inhibitors of NSP2Pro chikungunya virus (CHIKV): Papain Counterscreen | shares compounds with nsP2pro inh | purified papain protease activity, enzymatic inhibition | Potency, µM (titrated, usually from 51 µM), most hits filed as inhibitors | hit rate 5% among 410 | AID 1964104, 2024
nsP2pro conf qHTS = Confirmatory qHTS for inhibitors of NSP2Pro chikungunya virus (CHIKV) | CHIKV nsP2 protease enzymatic activity, qHTS | Potency, µM (highest dose often 25.5 µM), hits mostly inhibitors | hit rate 43% among 410 | shares compounds with nsP2pro inh; also: nearly all actives have a fitted effect of over 75% in size
HCV NS3 counter = Selectivity profile for inhibitors of NSP2Pro chikungunya virus (CHIKV): NS34A-HCV Counterscreen. shares compounds with nsP2pro inh. HCV NS3/4A protease biochemical counterscreen. Potency, µM (doses to about 50.9 µM), most hits filed as inhibitors. hit rate 20% among 410. AID 1964106, 2024; also: nearly all actives have a fitted effect of over 55% in size
Each line names hits and unclear results; the compound was inactive in the other large screens (follow-up assays come after a bar, where shown). The sample as a whole holds a higher share of hits than the screen did. Calls follow the shape of the full dose curve.

CCOC(=O)c1ccc(NC2SC(=O)N(Cc3cccc(C(=O)O)c3)C2=O)cc1 (centres undefined)	nsP2pro inh 7.9µM | nsP2 cell sec inactive
O=C(C(NS(=O)(=O)c1ccc2[nH]c(=O)ccc2c1)c1cccc(C(F)(F)F)c1)N(Cc1ccco1)Cc1cccs1 (centres undefined)	nsP2pro inh 7.9µM | nsP2 cell sec inactive | CHIKV NSP2 FL inconclusive | Furin counterscr inactive | NS23 peptide cs inactive | Papain cs inactive | nsP2pro conf qHTS inactive | HCV NS3 counter inactive
N#Cc1ccc(-c2csc(NN=C3CCCC3)n2)cc1	none
Clc1ccc(CCCOCCCN2CCCCC2)cc1	none
CCCS(=O)(=O)Nc1ccc2n(c1=O)C[C@H]1C[C@@H]2CN(C(=O)c2ccc(-c3ccccc3)cc2)C1	nsP2pro inh inconclusive | nsP2 cell sec inactive | CHIKV NSP2 FL inconclusive | Furin counterscr inactive | NS23 peptide cs inconclusive | Papain cs inactive | nsP2pro conf qHTS inactive | HCV NS3 counter inconclusive
CC(C)(O/N=C(\C(=O)N[C@@H]1C(=O)N2C(C(=O)[O-])=C(C[N+]3(CCNC(=O)c4ccc(O)c(O)c4Cl)CCCC3)CS[C@H]12)c1csc(N)n1)C(=O)O	none
COc1cc(O)c(C(CC(=O)N2CCC(c3ccccc3)CC2)c2ccc3c(c2)OCO3)c(OC)c1 (centres undefined)	none
CC(=O)NCCC(=O)N1CCC2(CC1)CC(NC(C)=O)c1ccccc12 (centres undefined)	none
O=C(O)c1ccc(C(=O)O)cc1	none
CNC(=O)c1cccc(-c2cnc(Nc3ccc(Cl)cn3)c3c2CCO3)c1	none
CC(=O)OCC(=O)C1(O)CCC2C3CCC4=CC(=O)CCC4(C)C3C(=O)CC21C (centres undefined)	none
O=c1c(NS(=O)(=O)Cc2ccccc2)ccc2n1C[C@H]1C[C@@H]2CN(S(=O)(=O)c2ccccc2)C1	nsP2pro inh inconclusive | nsP2 cell sec inactive | CHIKV NSP2 FL inconclusive | Furin counterscr inactive | NS23 peptide cs inconclusive | Papain cs inactive | nsP2pro conf qHTS inconclusive | HCV NS3 counter inconclusive
CCOc1ccc(Cc2cc([C@@H]3O[C@H](CO)[C@@H](O)[C@H](O)[C@H]3O)ccc2Cl)cc1	none
Cc1cn2nc([C@@H]3CCCCN3C(=O)c3cc(Cl)ccc3NS(C)(=O)=O)cc2nc1N1CC[C@H](N)C1	none
O=c1c(NS(=O)(=O)c2cccc(F)c2)ccc2n1C[C@H]1C[C@@H]2CN(S(=O)(=O)c2ccccc2)C1	none
O=[S+]([O-])(Nc1ccc(-c2nc3ccccc3[nH]2)cc1)c1ccc2c(c1)OCO2	none
O=C(c1cccc([N+](=O)[O-])c1)N1c2ncnn2C2(CCCCC2)[C@@H]2CCCC[C@@H]21	none
COc1ccccc1NC(=O)C1=C(C)Nc2ncnn2C1c1ccccc1C(=O)O (centres undefined)	none
Nc1nc(OCc2cc(Br)cs2)c2[nH]cnc2n1	none
Cc1ccc(OCCn2c(CCNC(=O)c3cccc(C(F)(F)F)c3)nc3ccccc32)cc1	none
O=C(Cc1ccccc1)Nc1sc2c(c1C(=O)Nc1ccccc1)CCCCC2	none
Cn1c(C(=O)Nc2ccc3c(c2)OCO3)cc2c1CCN(Cc1cccc(F)c1)C2	none
Cc1c(C(=O)NCC2CCCO2)[nH]c2c1C(=O)CC(c1ccco1)C2 (centres undefined)	none
CCCCCOc1cc2c(cc1-c1cc(/C=C/C(=O)O)ccc1O)C(C)(C)CCC2(C)C	none
COc1ccc(C(=O)NCC(c2ccco2)S(=O)(=O)c2cccs2)cc1OC (centres undefined)	none
Cc1ccc(C(=O)N2CCN(c3ccc([N+](=O)[O-])cc3)CC2)cc1Cl	none
COc1ccc(-c2sc(NC(=O)C(C)(C)C)nc2C)cc1S(=O)(=O)Nc1ccc(O)cc1	none
C=C1C(=O)O[C@@H]2/C=C(/C)[C@@H](OC(C)=O)C/C=C(\C)C[C@@H](OC(=O)/C(=C/CO)CO)[C@@H]12	none
CCC[C@@H](C(=O)O)N1C(=O)[C@H]2C[C@@H]3CCCC[C@@H]3N2C(=O)[C@@H]1C	none
C=C1C(=O)OC2C1C(O)CC1(C)C(O)CCC(C=O)C21 (centres undefined)	nsP2pro inh inconclusive | nsP2 cell sec inactive | CHIKV NSP2 FL inactive | Furin counterscr inactive | NS23 peptide cs inactive | Papain cs inactive | nsP2pro conf qHTS inactive | HCV NS3 counter inactive
O=C(O)c1ccc(-c2noc(-c3ccc(C(F)(F)F)cc3)n2)cc1	none
O=[N+]([O-])c1cc(Cl)ccc1S(=O)(=O)N1CCN(Cc2ccccc2)CC1	none
OCc1ccc(-c2ccc3ncnc(NCc4nccs4)c3c2)o1	nsP2pro inh 8.9µM | nsP2 cell sec inconclusive | CHIKV NSP2 FL 10µM | Furin counterscr inactive | NS23 peptide cs 21µM | Papain cs inactive | nsP2pro conf qHTS inconclusive | HCV NS3 counter 3.7µM
COc1ccc2[nH]cc(CCNC(=O)Nc3ccc(F)cc3)c2c1	none
CC1CC2OCC3(O)CCC(O)C(C14CC(c1ccoc1)OC4=O)C23CO (centres undefined)	none
O=C(Nc1ccc(F)c(C(F)(F)F)c1)Nc1cccc(-c2ccncc2)n1	none
COc1ccc(COc2ccc(-c3nc4ccccc4[nH]3)cc2)cc1OC	none
